Screens: PubChem, several laboratories
BoNT A protease – BoNT/A light chain protease inhibitors, primary screen, biochemical, flow cytometry, MLPCN library; Botulinum neurotoxin type A light chain protease (Clostridium botulinum A str. ATCC 3502); multiplex microsphere protease substrate cleavage; inhibition, % at 10 µM; 360,000 compounds, 0.17% hits; AID 588499, 2011; also: plate controls were buffer without enzyme for full effect and enzyme alone for no effect
BJeLR viability – MLPCN primary cell-based screen for lethality selective to Ras in HRASV12 cells; 300,000 compounds, 0.17% hits; AID 1554, 2009; inhibition, % (no concentration beside the values); BJeLR (HRASV12) viability, CellTiter-Glo ATP luminescence, 48 h; in the data active = inhibition above about 50%; inconclusive = no clear call, values can overlap the other calls
Anthrax LF prot – Bacillus anthracis LF protease inhibitors, primary screen, biochemical, multiplex microsphere, MLPCN library. Lethal factor (Bacillus anthracis), P15917. multiplex microsphere protease cleavage assay. inhibition, % at 10 µM. 360,000 compounds, 0.12% hits. AID 588501, 2011; also: plate controls were buffer without enzyme for full effect and enzyme alone for no effect
3CLpro inhibitor – SARS-CoV 3CLpro protease inhibitors, primary screen, biochemical, quenched FRET; Replicase polyprotein 1ab (Severe acute respiratory syndrome coronavirus), P0C6X7; recombinant SARS-CoV 3CLpro, quenched FRET peptide cleavage; inhibition, % at 6 µM; 290,000 compounds, 0.14% hits; in the data active = inhibition above about 12%
Autofluor counter – compound fluorescence in toxin protease inhibitor counterscreen. fluorescence intensity (test concentration not listed). 360,000 compounds, 3.1% hits. compound autofluorescence counterscreen, microsphere flow cytometry; active compounds read high; in the data active = fluorescence intensity above about 16000; inconclusive = no clear call, values can overlap the other calls
BoNT F protease – BoNT/F light chain protease inhibitors, primary screen, biochemical, flow cytometry, MLPCN library | Botulinum neurotoxin type F light chain protease (Clostridium botulinum) | Multiplex microsphere protease cleavage assay | inhibition, % at 10 µM | 360,000 compounds, 0.22% hits; in the data active = inhibition above about 35%, passing the limit was not always enough; inconclusive = no clear call, values can overlap the other calls; also: plate controls were buffer without enzyme for full effect and enzyme alone for no effect
* = called active by the depositor; ? = inconclusive; / = no result shown. Sampled rows, rich in hits. Any-hit rate of the full collection: about 3.6%. Rule as the data show it, unless noted: active = inhibition above about 30%; inconclusive = no clear call, values can overlap the other calls; inactive = below that.

SMILES	BoNT A protease	BJeLR viability	Anthrax LF prot	3CLpro inhibitor	Autofluor counter	BoNT F protease
CC1=C(C(=O)N(C(C)C)C(C)C)CC(CC(=O)NCCN2CCOCC2)C(=O)N1Cc1ccc(C(C)(C)C)cc1 (configuration not stated)	-0.1	/	-0.7	/	6290	-10.2
CCOc1ccc(-c2nnc(SCc3nc4ccccc4[nH]3)n2N)cc1	-2.1	1.3	-0.3	3.4	22829*	-5.3
COc1ccc(-c2nnc(-c3ccc(OCC(C)C)cc3)o2)cc1	1.8	0.9	4.6	-7.3	4205	-6.7
O=c1[nH]c2cccnc2n1Cc1ccco1	?	2.3	0.3	-2.2	21423*	-4.5
CCN1/C(=C/c2ccc3ccccc3[n+]2CCCS(=O)(=O)[O-])C=Cc2cc(C)ccc21	-1.1	6.5	-8.2	-9.6	2927	-23.4
O=C(CNC(=O)c1ccc(Br)cc1)NCCc1nc2ccccc2[nH]1	-1.3	-5.0	-0.3	2.0	19972*	-1.9
CCCCCC(=O)Nc1cc(N(C)C)nc2ccccc12	5.8	8.5	-13.9	1.8	17328*	9.1
Cn1cc(CN2CCCC(CO)(Cc3ccccc3)C2)cn1 (configuration not stated)	-0.5	8.3	-6.2	0.1	4417	3.8
CCOC(=O)C1CCCN(c2nnnn2-c2ccccc2)C1 (configuration not stated)	0.8	8.9	0.2	4.6	4018	4.4
CC(C)C(OC(=O)C1CCCO1)C(=O)NC1CCCC1 (configuration not stated)	2.2	3.8	-3.2	8.2	18597*	1.4
COc1ccccc1CNC(=O)Cn1cccc1C(=O)c1ccccc1	-4.1	-4.3	-5.8	1.9	4784	3.4
Cn1c(=O)n(CC(=O)Nc2cccnc2)c2ccccc21	-1.0	10.6	-2.6	2.2	8502	2.7
Cn1c(=O)c2c(nc(SCC(=O)NC34CC5CC(CC(C5)C3)C4)n2C)n(C)c1=O	-1.4	2.1	0.3	3.5	23851*	-3.2
CCOC(=S)N/C(=N\S(=O)(=O)c1ccccc1)c1ccccc1	0.5	-6.0	-0.2	-0.1	3245	0.7
COC(=O)C1=C(C)Nc2sc(C(N)=O)c(N)c2C1c1ccncc1 (configuration not stated)	0.1	7.6	-1.8	5.6	1985	-4.1
COCCCNC(=S)NC(=O)c1ccc(C)cc1	0.4	2.0	-1.4	4.0	2161	-0.4
CC1=CCC(C(=O)O)(C(=O)N/N=C/c2cccs2)C(c2ccc([N+](=O)[O-])cc2)C1 (configuration not stated)	2.8	7.3	-5.2	2.8	21132*	4.2
CCCCc1ccc(NC=C2C(=O)OC3(CCCCC3)OC2=O)cc1	0.2	-2.7	0.1	-0.6	3444	-8.0
COC(=O)c1ccccc1NC(=O)NC1CCCC1	-0.2	4.8	-1.0	4.5	2246	0.3
CC(=O)NC1C(c2nc3ccccc3s2)=C(c2ccccc2)C(=O)N1c1ccc(C)cc1 (configuration not stated)	-0.1	4.5	-10.4	-0.1	4253	-7.7
Cc1ccc(Cl)cc1N(CC(=O)NCc1ccccc1)S(C)(=O)=O	-5.0	-1.1	-12.8	0.3	4034	?
CCOc1cc(S(=O)(=O)N2CCCC2)ccc1Cl	-3.3	-9.6	-6.8	2.8	7807	-24.8
CN(C)CCCNc1oc(-c2ccccc2)nc1C#N	-0.2	-5.1	-3.9	-4.3	2795	-8.0
COc1ccc(-c2ccnc(SCC(=O)c3ccc(OC)c(OC)c3)n2)cc1	-0.7	-11.2	0.1	0.9	2048	-10.6
CCCOP(=O)(c1ccc(N(C)C)cc1)C(O)c1ccncc1 (configuration not stated)	1.5	/	-7.7	-3.6	19418*	2.6
SMILES	BoNT A protease	BJeLR viability	Anthrax LF prot	3CLpro inhibitor	Autofluor counter	BoNT F protease
COC(=O)C[C@@H]1C[C@H]2c3cc(N(C)C)ccc3O[C@H]2[C@H](CO)O1	-0.5	/	-7.4	/	3682	-1.9
COCCCNC(=O)c1ccccc1SC	-0.5	1.5	-7.6	3.1	5227	-6.5
CCOc1ncccc1C(=O)OCC(=O)Nc1cccc(S(N)(=O)=O)c1	0.5	0.6	1.1	1.4	2552	-1.5
COc1ccccc1-c1ccc(=O)n(CC(=O)NCc2ccc3c(c2)OCO3)n1	2.7	-15.9	-2.8	-7.7	22769*	1.1
CCOC(=O)C1(S(=O)(=O)c2ccc(Cl)cc2)CCN(Cc2ccc(C)cc2)CC1	0.0	-1.2	-9.0	2.8	20535*	-4.0
COc1ccc2occ(C(=O)c3ccc(N)cc3)c2c1	-1.6	-1.3	-1.6	-4.3	4625	?
CCCCSc1nnc(CCCCCNC(=O)OC(C)(C)C)o1	-0.9	-2.4	-3.6	-0.1	16992*	-1.9
CN(C)c1nc2n(c(=O)n1)C(C#N)CS2 (configuration not stated)	0.2	13.2	2.0	-6.1	16338*	-1.6
Nc1[nH]ncc1-c1ccc(Cl)cc1	-0.8	12.7	-3.5	-5.1	4614	-4.5
CCCn1[nH]cc(SC)c(=O)c1=O	?	2.8	1.1	0.1	16432*	-0.4
CC(=O)Nc1cc(C(F)(F)F)ccc1OCCOc1ccccc1	?	2.2	-3.5	2.0	21706*	1.5
Cc1nn(CC(=O)Nc2ccc(Cl)cn2)c(C)c1Br	0.0	-0.7	-0.4	0.3	2085	1.7
O=C(NC1CCCC1)c1ccc(CSCc2ccccc2F)o1	1.9	4.8	0.7	3.0	23171*	-0.1
N/C(=N\OC(=O)COc1ccc(Br)cc1)c1ccncc1	-0.8	-1.0	2.1	2.8	2463	-5.1
COc1ccc(CC(=O)NC(C)c2nnc(SCC(=O)c3ccc(Br)cc3)n2C)cc1 (configuration not stated)	1.1	2.8	-4.9	-0.8	9763	3.9
O=C1c2ccccc2C(=O)N1CCCc1nc(-c2ccccn2)no1	0.0	-7.1	-2.6	-1.4	4378	-6.6
Cc1cc(C)cc(CC2CC(=O)N(c3cc(C)on3)C2=O)c1 (configuration not stated)	-0.4	9.9	1.0	-2.7	19958*	0.2
CCCCC(C(=O)O)C(C)CC(=O)Nc1nccs1 (configuration not stated)	0.4	-0.9	4.1	-2.7	3274	-1.2
COc1cccc(NC(=O)COC(=O)c2ccccc2C(=O)N2CCN(c3ccccc3)CC2)c1	1.4	-2.9	1.4	1.4	2965	-7.6
CC1Oc2ccccc2N(CC(=O)N2CCCCC2)C1=O (configuration not stated)	2.2	-9.8	1.4	2.1	3603	3.1
CC1=CC(C)(C)N2C(=O)C3(C(C#N)=C(N)Oc4cc(O)ccc43)c3c(C)c(C)cc1c32 (configuration not stated)	-1.8	-6.1	-1.5	10.6	23874*	-1.9
O=C1CC(Nc2ccc(N3CCOCC3)cc2)C(=O)N1Cc1ccccc1 (configuration not stated)	-1.5	-9.3	-3.1	4.4	22615*	-7.6
O=S(=O)(c1ccccc1)c1nc(-c2ccco2)oc1NCCN1CCOCC1	-2.3	3.3	-2.1	5.3	23098*	-1.7
COC(=O)c1ccccc1NC(=O)Oc1ccc(F)cc1	-1.2	2.4	-3.2	-1.3	16560*	-2.8
CCOC(=O)C1CCN(Cc2ccc(F)cc2F)CC1	-2.0	4.5	-0.5	2.0	8227	-8.4
